The values that follow come from PubChem BioAssay (EPA / NIEHS).

Results filed as inconclusive are left out. Active and inactive are the calls of the source. The calls were made as follows: active = hit-call score of the fitted dose curve at least 0.9, where 1 is the maximum; inconclusive = response in the unintended direction; inactive = score below 0.9.

The target in assay [1] is human c-Jun N-terminal Kinases (JNK2), MAPK9 (gene 5601) (UniProt P45984). The assay is described as follows: NVS_ENZ_hJNK2: NovaScreen (NVS) Enzymatic Assay for human c-Jun N-terminal Kinases (JNK2) (AID 2283171). Summed up:
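Cell-free recombinant human JNK2 activity assay; fluorescent substrate and product separated by electrophoretic mobility shift, read 1 h after dosing. Primary duplicate screen at 25 uM; actives run in concentration-response up to 50 uM, relative to DMSO.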

In assay [2] the target is human LYN Proto-Oncogene, Src family Tyrosine Kinase (LynA), LYN (gene 4067) (UniProt P07948). The assay is described as follows: NVS_ENZ_hLynA: NovaScreen (NVS) Enzymatic Assay for human LYN Proto-Oncogene, Src family Tyrosine Kinase (LynA) (AID 2283173). Summed up:
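Recombinant kinase with fluorescent substrate; product separated from substrate by electrophoretic mobility shift and read 1 h after dosing. Duplicate screen at 25 uM, then concentration-response up to 50 uM; activity scored as signal loss against DMSO.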

For assay [3], the target named is Mitogen-activated protein kinase 3 (Homo sapiens) (UniProt P27361). The assay is described as follows: NVS_ENZ_hMAPK3: NovaScreen (NVS) Enzymatic Assay for human Mitogen-Activated Protein Kinase 3 (MAPK 3) (AID 2283177). The protocol: NVS_ENZ_hMAPK3 is a biochemical, single-readout assay that uses extracted gene-proteins in a cell-free assay. Measurements were taken 1 hour after chemical dosing in a 384-well plate.NVS_ENZ_hMAPK3 is one of one assay component(s) measured or calculated from the NVS_ENZ_hMAPK3 assay. It is designed to make measurements of enzyme activity, a form of enzyme reporter, as detected with fluorescence intensity signals by Fluorescence and electrophoretic mobility shift technology.Data from the assay component NVS_ENZ_hMAPK3 was analyzed into 1 assay endpoint. This assay endpoint, NVS_ENZ_hMAPK3, was analyzed in the positive analysis fitting direction relative to DMSO as the negative control and baseline of activity. Using a type of enzyme reporter, loss-of-signal activity can be used to understand changes in the enzymatic activity as they relate to the gene MAPK3. Furthermore, this assay endpoint can be referred to as a primary readout, because this assay has produced multiple assay endpoints where this one serves a enzymatic activity function. To generalize the intended target to other relatable targets, this assay endpoint is annotated to the kinase intended target family, where the subfamily is serine/threonine kinase. […]
Sequence of Mitogen-activated protein kinase 3 (Homo sapiens) (P27361 whole entry, looked up): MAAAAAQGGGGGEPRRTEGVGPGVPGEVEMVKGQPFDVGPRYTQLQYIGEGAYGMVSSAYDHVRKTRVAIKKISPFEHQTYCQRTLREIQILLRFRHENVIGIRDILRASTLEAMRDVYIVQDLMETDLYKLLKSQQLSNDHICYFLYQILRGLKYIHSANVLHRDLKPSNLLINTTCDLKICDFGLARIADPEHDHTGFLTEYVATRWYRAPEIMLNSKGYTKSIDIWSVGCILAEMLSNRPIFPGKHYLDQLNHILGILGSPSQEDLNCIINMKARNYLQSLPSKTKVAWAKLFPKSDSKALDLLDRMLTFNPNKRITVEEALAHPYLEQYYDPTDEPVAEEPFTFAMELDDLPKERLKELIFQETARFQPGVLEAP

Sequence of human c-Jun N-terminal Kinases (JNK2), MAPK9 (gene 5601) (P45984 whole entry, looked up): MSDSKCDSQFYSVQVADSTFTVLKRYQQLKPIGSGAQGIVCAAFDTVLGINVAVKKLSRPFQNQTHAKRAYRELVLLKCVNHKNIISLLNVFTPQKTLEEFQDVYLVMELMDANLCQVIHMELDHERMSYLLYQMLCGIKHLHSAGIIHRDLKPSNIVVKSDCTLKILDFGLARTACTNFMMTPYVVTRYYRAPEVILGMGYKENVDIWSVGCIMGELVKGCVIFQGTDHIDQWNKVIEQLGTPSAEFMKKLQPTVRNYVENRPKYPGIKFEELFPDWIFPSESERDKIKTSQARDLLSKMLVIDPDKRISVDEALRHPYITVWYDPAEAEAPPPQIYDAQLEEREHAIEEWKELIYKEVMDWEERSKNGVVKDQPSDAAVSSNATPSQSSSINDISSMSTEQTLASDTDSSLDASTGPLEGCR
Sequence of human LYN Proto-Oncogene, Src family Tyrosine Kinase (LynA), LYN (gene 4067) (P07948 whole entry, looked up): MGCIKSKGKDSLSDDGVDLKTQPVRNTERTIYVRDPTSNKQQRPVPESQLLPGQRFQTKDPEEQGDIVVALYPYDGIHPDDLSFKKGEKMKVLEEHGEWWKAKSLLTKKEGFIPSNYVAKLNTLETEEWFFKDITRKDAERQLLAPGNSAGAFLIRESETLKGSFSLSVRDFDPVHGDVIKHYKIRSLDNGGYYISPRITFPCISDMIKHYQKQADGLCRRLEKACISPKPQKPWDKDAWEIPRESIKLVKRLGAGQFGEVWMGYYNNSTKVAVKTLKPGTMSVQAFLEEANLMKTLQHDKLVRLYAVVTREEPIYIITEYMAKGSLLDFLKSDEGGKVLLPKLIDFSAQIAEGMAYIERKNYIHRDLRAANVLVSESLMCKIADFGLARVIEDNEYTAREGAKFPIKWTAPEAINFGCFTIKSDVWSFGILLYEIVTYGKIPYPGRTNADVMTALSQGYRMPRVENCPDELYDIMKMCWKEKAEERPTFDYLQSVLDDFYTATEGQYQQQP

As to `NCCO`, the compound was called inactive in assay [1]. Turning to `Cc1ccc(C(C)C)c(O)c1`, the outcome in assay [1] was inactive. Turning to `CC(=O)Oc1ccccc1C(=O)O`, in assay [2], the call was inactive. For `O=C(O)CCCCC(=O)O`, the compound was classed as inactive in assay [3]. The same measure, in the same setting: to `Cc1ccc(Cl)cc1` belongs “inactive”.
